Data on 7 compounds can be found in ChEMBL document CHEMBL1961873, “Compounds: GSK PKIS; Assays: Nanosyn kinase panel” (2012).

Assay [1] addresses Serine/threonine-protein kinase pim-2 (Homo sapiens) (UniProt Q9P1W9). The settings on record: at 1 µM.
The target in assay [2] is Serine/threonine-protein kinase pim-3 (Homo sapiens) (UniProt Q86V86). To be noted: at 0.1 µM.
The target is the same in assay [3]. To be noted: at 1 µM.
The target in assay [4] is T1, MAP kinase-activated protein kinase 5 (Homo sapiens) (UniProt Q8IW41).
T1 sequence (whole entry): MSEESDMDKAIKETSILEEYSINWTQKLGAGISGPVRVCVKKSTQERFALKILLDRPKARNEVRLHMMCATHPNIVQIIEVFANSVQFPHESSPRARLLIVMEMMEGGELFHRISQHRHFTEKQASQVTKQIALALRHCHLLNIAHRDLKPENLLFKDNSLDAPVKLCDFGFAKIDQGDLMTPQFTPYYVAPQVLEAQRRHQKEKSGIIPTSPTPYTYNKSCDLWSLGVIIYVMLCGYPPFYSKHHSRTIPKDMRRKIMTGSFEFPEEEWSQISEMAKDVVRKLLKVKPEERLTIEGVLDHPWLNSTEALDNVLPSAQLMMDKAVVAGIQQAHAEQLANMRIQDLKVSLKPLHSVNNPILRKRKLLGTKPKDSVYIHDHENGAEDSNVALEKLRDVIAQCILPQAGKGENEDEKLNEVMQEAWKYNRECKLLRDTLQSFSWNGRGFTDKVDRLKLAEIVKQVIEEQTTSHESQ
The settings on record: at 0.1 µM.

Assay [5] has as its target T1, MAP kinase-activated protein kinase 5 (Homo sapiens). The settings on record: at 1 µM.
The target in assay [6] is Serine/threonine-protein kinase SIK1 (Homo sapiens) (UniProt P57059). The settings on record: at 0.1 µM.
Sequence of Serine/threonine-protein kinase SIK1 (Homo sapiens) (P57059 whole entry): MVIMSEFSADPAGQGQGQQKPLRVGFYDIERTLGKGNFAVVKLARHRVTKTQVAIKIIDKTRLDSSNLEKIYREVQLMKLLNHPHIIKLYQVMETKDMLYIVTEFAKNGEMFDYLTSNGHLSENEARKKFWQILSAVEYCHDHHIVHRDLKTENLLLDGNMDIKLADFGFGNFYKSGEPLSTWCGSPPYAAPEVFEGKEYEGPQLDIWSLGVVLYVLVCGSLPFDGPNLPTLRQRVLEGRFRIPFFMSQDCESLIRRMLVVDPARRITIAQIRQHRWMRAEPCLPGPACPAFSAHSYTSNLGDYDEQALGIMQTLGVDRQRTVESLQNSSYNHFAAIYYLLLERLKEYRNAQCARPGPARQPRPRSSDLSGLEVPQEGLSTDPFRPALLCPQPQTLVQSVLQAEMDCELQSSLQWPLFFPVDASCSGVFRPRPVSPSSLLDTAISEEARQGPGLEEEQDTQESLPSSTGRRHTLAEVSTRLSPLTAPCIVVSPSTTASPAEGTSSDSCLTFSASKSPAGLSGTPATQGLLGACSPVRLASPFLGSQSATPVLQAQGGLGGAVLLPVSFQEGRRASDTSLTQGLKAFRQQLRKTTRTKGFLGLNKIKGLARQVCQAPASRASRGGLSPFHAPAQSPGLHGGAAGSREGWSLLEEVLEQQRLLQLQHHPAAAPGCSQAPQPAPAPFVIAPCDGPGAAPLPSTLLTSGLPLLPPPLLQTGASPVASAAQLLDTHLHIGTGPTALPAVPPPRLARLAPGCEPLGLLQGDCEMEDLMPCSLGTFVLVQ
For assay [7] the target is unchanged. The settings on record: at 1 µM.
For assay [8], the target named is Serine/threonine-protein kinase SIK2 (Homo sapiens) (UniProt Q9H0K1). The settings on record: at 0.1 µM.
Sequence of Serine/threonine-protein kinase SIK2 (Homo sapiens) (Q9H0K1 whole entry, looked up): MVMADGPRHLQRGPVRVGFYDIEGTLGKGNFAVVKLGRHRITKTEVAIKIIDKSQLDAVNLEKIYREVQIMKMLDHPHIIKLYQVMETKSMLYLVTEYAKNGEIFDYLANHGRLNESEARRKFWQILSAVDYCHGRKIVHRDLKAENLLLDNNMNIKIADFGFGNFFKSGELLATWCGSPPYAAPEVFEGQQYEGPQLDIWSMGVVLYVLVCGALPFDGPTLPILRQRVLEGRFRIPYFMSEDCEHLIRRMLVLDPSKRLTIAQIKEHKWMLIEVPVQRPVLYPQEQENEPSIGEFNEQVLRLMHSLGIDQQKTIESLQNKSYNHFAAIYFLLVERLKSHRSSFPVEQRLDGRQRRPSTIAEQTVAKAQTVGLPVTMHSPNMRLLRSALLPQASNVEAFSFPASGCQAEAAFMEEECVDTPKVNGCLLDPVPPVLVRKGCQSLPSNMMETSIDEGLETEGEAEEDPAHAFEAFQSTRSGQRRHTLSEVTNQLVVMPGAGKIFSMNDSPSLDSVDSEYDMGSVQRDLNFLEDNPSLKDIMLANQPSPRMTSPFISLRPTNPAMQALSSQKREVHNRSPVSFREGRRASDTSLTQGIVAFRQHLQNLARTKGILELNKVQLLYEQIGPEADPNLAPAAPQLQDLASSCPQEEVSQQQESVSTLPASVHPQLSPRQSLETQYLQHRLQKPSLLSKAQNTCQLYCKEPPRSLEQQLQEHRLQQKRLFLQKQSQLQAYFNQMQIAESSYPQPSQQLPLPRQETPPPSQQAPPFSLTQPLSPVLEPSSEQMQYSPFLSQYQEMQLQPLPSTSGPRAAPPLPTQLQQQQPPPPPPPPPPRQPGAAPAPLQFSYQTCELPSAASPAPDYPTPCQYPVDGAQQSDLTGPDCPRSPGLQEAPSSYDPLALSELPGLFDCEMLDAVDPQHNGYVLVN
Assay [9] has the same target. To be noted: at 1 µM.
In assay [10] the target is T2, Serine/threonine-protein kinase TBK1 (Homo sapiens) (UniProt Q9UHD2).
T2 sequence (whole entry): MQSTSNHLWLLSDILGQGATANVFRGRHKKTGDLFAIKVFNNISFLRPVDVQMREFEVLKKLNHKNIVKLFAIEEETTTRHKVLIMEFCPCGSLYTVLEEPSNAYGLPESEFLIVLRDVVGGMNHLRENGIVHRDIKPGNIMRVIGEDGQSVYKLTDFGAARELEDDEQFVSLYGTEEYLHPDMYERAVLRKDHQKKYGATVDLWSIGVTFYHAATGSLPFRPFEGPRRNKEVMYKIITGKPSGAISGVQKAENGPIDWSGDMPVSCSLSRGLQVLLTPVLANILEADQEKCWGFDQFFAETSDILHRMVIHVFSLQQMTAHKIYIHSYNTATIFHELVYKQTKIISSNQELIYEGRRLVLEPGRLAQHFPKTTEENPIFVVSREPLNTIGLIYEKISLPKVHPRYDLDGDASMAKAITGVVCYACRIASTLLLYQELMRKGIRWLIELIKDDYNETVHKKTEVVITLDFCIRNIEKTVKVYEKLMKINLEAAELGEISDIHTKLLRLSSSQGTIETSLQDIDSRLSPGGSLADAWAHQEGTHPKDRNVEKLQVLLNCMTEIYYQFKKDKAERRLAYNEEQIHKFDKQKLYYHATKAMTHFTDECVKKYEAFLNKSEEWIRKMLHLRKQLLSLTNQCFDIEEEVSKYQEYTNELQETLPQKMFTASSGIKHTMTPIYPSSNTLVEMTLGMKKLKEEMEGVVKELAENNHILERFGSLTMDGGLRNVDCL
To be noted: at 0.1 µM.

Assay [11] addresses T2, Serine/threonine-protein kinase TBK1 (Homo sapiens). To be noted: at 1 µM.
In assay [12] the target is T3, Testis-specific serine/threonine-protein kinase 1 (Homo sapiens) (UniProt Q9BXA7).
T3 sequence (whole entry): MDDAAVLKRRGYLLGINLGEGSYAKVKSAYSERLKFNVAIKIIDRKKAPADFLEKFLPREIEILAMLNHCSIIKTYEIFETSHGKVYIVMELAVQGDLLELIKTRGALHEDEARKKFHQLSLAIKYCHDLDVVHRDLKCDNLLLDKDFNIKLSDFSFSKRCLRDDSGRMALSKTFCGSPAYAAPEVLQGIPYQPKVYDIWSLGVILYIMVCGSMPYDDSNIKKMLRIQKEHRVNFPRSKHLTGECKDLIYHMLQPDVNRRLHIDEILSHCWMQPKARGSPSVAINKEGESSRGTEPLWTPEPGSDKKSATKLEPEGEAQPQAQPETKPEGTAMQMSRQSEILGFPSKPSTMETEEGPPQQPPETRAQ
To be noted: at 0.1 µM.

In assay [13] the target is T3, Testis-specific serine/threonine-protein kinase 1 (Homo sapiens). To be noted: at 1 µM.
Assay [14] deals with T4, Testis-specific serine/threonine-protein kinase 2 (Homo sapiens) (UniProt Q96PF2).
T4 sequence (whole entry): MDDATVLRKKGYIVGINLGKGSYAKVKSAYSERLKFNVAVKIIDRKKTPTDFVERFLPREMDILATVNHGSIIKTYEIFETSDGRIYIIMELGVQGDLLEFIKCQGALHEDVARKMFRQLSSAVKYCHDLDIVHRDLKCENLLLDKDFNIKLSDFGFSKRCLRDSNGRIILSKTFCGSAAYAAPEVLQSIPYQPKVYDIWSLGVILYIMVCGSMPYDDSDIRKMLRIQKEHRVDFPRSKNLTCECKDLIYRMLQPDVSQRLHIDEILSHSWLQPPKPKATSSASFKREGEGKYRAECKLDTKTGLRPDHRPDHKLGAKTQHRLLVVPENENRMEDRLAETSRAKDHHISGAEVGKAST
To be noted: at 0.1 µM.

In assay [15] the target is T4, Testis-specific serine/threonine-protein kinase 2 (Homo sapiens). The settings on record: at 1 µM.
Assay [16] addresses Casein kinase I isoform alpha (Homo sapiens) (UniProt P48729). The settings on record: at 0.1 µM.
The target is the same in assay [17]. The settings on record: at 1 µM.
In assay [18] the target is Casein kinase I isoform gamma-1 (Homo sapiens) (UniProt Q9HCP0). To be noted: at 0.1 µM.
Sequence of Casein kinase I isoform gamma-1 (Homo sapiens) (Q9HCP0 whole entry, looked up, canonical isoform): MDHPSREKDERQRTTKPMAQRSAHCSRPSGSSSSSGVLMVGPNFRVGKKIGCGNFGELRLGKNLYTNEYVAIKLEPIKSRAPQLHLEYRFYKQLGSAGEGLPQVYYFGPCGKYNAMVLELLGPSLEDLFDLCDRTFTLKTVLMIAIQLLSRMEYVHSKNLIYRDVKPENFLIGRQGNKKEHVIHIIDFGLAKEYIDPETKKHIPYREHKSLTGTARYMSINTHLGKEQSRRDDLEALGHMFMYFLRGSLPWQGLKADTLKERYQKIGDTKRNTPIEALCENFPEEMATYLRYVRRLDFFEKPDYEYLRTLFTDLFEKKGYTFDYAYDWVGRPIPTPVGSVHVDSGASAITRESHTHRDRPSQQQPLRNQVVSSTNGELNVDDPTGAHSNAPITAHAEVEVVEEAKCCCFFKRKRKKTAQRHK
Assay [19] has the same target. The settings on record: at 1 µM.
Assay [20] addresses Casein kinase I isoform gamma-2 (Homo sapiens) (UniProt P78368). To be noted: at 0.1 µM.

Sequence of Casein kinase I isoform alpha (Homo sapiens) (P48729 2-337 limits assumed): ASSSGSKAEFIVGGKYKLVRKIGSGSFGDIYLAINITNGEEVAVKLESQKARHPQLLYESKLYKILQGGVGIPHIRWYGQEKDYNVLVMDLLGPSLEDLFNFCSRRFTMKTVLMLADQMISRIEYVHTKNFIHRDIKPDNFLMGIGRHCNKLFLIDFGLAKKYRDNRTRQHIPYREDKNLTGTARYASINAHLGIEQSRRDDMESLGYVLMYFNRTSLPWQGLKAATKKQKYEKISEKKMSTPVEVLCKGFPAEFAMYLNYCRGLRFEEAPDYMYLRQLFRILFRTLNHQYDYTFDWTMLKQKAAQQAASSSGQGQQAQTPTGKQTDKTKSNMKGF
Sequence of Serine/threonine-protein kinase pim-2 (Homo sapiens) (Q9P1W9 whole entry, looked up): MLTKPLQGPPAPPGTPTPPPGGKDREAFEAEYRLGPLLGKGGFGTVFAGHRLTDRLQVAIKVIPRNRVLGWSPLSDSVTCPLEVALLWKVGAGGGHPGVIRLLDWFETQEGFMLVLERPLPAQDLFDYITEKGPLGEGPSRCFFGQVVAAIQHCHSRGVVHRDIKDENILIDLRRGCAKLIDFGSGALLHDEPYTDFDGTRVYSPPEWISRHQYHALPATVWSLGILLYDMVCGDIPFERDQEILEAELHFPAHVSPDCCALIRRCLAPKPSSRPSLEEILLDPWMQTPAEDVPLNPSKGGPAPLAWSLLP
Sequence of Casein kinase I isoform gamma-2 (Homo sapiens) (P78368 whole entry, looked up, canonical isoform): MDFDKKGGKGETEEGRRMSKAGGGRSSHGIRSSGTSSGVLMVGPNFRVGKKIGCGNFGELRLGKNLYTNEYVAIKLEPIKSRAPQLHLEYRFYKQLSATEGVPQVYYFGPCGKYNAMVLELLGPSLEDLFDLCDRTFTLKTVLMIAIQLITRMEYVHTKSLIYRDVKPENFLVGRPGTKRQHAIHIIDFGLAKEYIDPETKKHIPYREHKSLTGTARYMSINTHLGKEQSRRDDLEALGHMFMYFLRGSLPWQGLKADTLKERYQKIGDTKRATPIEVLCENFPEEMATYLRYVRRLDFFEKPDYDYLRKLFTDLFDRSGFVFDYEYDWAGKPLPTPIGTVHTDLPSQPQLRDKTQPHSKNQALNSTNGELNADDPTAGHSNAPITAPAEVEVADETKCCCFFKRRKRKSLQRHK

As for `Fc1ccc(-c2ncn(C3CCNCC3)c2-c2ccnc(Oc3ccc(F)c(F)c3)n2)cc1`, the inhibition in [1] is -3.35%; in assay [2], -1.04%; in [3], -0.06%; in assay [4], 1.47%; in assay [5], 1.56%; in [6], 1.72%. For the same compound, the inhibition in [7] is 7.15%; in assay [8], 0.78%; in assay [9] it was 8.24%; in assay [10], 2.13%; in [11], 5.03%; in assay [12] it was 1.98%. The inhibition was found to be 3.01% in [13]; 0.64% in [14]; 1.42% in [15]; 4.09% in assay [16]; 15.4% in assay [17]; 0.31% in assay [18]. For the same compound, the inhibition in assay [19] was 2.33%; in [20] it was -0.65%.
For the compound `Fc1ccc(-c2c(-c3ccncc3)nc3n2CCS3)cc1`, the inhibition in assay [1] is -3.85%; in assay [2] it was 0.35%; in assay [3], 0.43%; in assay [4] it was 1.37%; in [5] it was 1.61%; in assay [6], 5%. In addition, the inhibition in assay [7] worked out at 7.55%; in assay [8], 5.11%; in [9] it was 5.89%; in [10], 0.11%; in assay [11], 2.15%; in assay [12], 2.46%. The inhibition was 2.91% in assay [13]; 1.87% in assay [14]; 2.38% in assay [15]; 2.51% in [16]; 4.21% in assay [17]; -1.2% in [18]. Besides, the results for the inhibition in [19] and in [20] were -0.38% and -1.41%, respectively.
As to `Fc1ccc(-c2ncn(C3CCNCC3)c2-c2ccnc(Oc3ccc4c(c3)OCO4)n2)cc1`, the inhibition in assay [1] came out at 0.71%; in [2], 0.14%; in assay [3] it was 1.3%; in assay [4], 2.12%; in [5], 2.05%; in assay [6], 5.99%. The inhibition was found to be 6.9% in assay [7]; 2.25% in assay [8]; 18.5% in [9]; 2.29% in [10]; 4.07% in assay [11]; 4.2% in assay [12]. The inhibition was determined as 4.17% in assay [13]; 2.83% in assay [14]; 4.26% in assay [15]; 6.52% in assay [16]; 31% in assay [17]; 5.84% in assay [18]. For the same compound, the inhibition was determined as 13.1% in [19] and 4.86% in assay [20].
`COc1cc(C)c(N(C)C(=O)CN(C)C)cc1Nc1nc(Nc2cccc(F)c2C(N)=O)c2cc[nH]c2n1`: the inhibition was -2.78% in assay [1]; -0.52% in assay [2]; 0.76% in assay [3]; 0.02% in assay [4]; -1.14% in assay [5]; 3.07% in [6]. Also, the inhibition in assay [7] came to 5.4%; in assay [8], 4.5%; in assay [9], 2.04%; in assay [10], 1.26%; in assay [11], 3.23%; in [12], 3.79%. For the same compound, the inhibition in assay [13] was 16.4%; in [14] it was 1.25%; in assay [15] it was 4.87%; in assay [16], -0.71%; in assay [17], 6%; in assay [18], -0.75%. The inhibition was 11.3% in [19] and -2.38% in [20].
With `O=C(Nc1n[nH]c2cc(-c3ccccc3)ccc12)C1CC1`, the inhibition in [1] is 0.64%; in [2], -2.16%; in assay [3], -2.34%; in assay [4], 1.27%; in [5] it was 0.86%; in [6], 5.14%. Also, the inhibition was 9.28% in [7]; 5.24% in [8]; 12.8% in assay [9]; 1.84% in assay [10]; 8.06% in assay [11]; 2.16% in [12]. The inhibition in assay [13] came out at 2.02%; in assay [14], 1.41%; in assay [15] it was 0.6%; in [16], 3.51%; in assay [17], 5.68%; in [18] it was 5.13%. For the same compound, the figures for the inhibition in assay [19] and in [20] were 5.75% and 4.46%, respectively.
For `CS(=O)(=O)CCNCc1ccc(-c2ccc3ncnc(Nc4ccc(OCc5ccccc5)c(Br)c4)c3c2)o1`, the inhibition in assay [1] is -3.1%; in [2] it was -0.66%; in assay [3], -0.32%; in assay [4] it was 1.32%; in assay [5] it was 2.06%; in assay [6], 2.19%. The inhibition in assay [7] stood at 8.17%; in [8], 4.6%; in [9], 4.18%; in [10], 1.02%; in assay [11] it was 1.05%; in assay [12], 2.71%. The inhibition in assay [13] came to 2.53%; in assay [14] it was 1.22%; in assay [15] it was 1%; in [16], 1.67%; in assay [17], 0.68%; in assay [18], 0.63%. For the same compound, the figures for the inhibition in assay [19] and in [20] were -0.07% and -0.49%, respectively.
Regarding `Fc1ccc(-c2ncn(C3CCNCC3)c2-c2ccnc(Oc3ccc(Oc4ccccc4)cc3)n2)cc1`, the inhibition in [1] is -0.39%; in assay [2], -1.06%; in [3], 0.02%; in assay [4] it was 1.12%; in [5], 1.72%; in [6] it was 7.97%. Besides, the inhibition worked out at 12.8% in assay [7]; 6.45% in assay [8]; 10.1% in assay [9]; 2.66% in assay [10]; 2.57% in [11]; 4.18% in assay [12]. Further, the inhibition worked out at 4.2% in assay [13]; 0.94% in assay [14]; 2.4% in assay [15]; 10.7% in assay [16]; 49.6% in [17]; 6.35% in assay [18]. The inhibition in [19] worked out at 20.6%; in [20] it was 5.54%.

By inhibition is commonly meant the drop in the measured response relative to a control, in per cent.
